Laboratory results published in PubChem BioAssay AID1259343 (VanderVen Lab, College of Veterinary Medicine, Cornell …, 2017).
Screen size: about 6,200 compounds; about 2,900 (47%) were called active. So high a share suggests a set chosen from earlier hits. This is one part of the list. A number with no mark means an inactive call. Cut-off read from the data, not from the text of the source: active = inhibition above about 50%; inactive = the rest.

Assay: Mycobacterium tuberculosis growth inhibition, primary screen (AID 1259343)
Conditions: inhibition: at 10 µM, active compounds read high; outcome: 10 uM

Q: Which inhibition does the source give for `CCOc1ccc(Cl)cc1CNc1nnnn1C` here?
A: -8.06%

Q: With `CCN(Cc1cccc(C(N)=O)c1)c1ccccc1C` as the molecule, how does the inhibition read?
A: 27.3%

Q: Which inhibition does the source give for `Cc1ccc(-c2nc(N3CCN(CCO)CC3)ncc2-c2ccccc2C)cc1` here?
A: -0.32%

Q: For `O=C(NCCC12CC3CC(CC(C3)C1)C2)c1ccc2c(=O)n3c(nc2c1)CCCCC3`, which inhibition is on record?
A: 67% (active)

Q: For `Cc1cnc(NC(=O)C(C)Oc2cccc(Cl)c2)s1` (centres undefined), which inhibition is on record?
A: 9.6%

Q: For `COc1ccc(-c2noc(Cn3ccc4cccnc43)n2)cc1`, which inhibition is on record?
A: 81.3% (active)

Q: For `CN(Cc1ccc(F)cc1F)C(=O)NCc1cccc(C(F)(F)F)c1`, which inhibition is on record?
A: 91% (active)

Q: Which inhibition does the source give for `Fc1ccc(-c2nnc(-c3ccc4c(c3)OCO4)o2)cc1` here?
A: 70.5% (active)

Q: For `O=C(COC1CCCCC1)Nc1ccc(-c2nccs2)cc1`, which inhibition is on record?
A: -7.41%

Q: With `Clc1ccc2nc(Cl)c3nnnn3c2c1` as the molecule, how does the inhibition read?
A: 102% (active)

Q: Which inhibition does the source give for `NC(=NC1C2CC3CC(C2)CC1C3)Nc1ccc(I)cc1` (centres undefined) here?
A: 42.8%

Q: Which inhibition does the source give for `O=C(Nc1nnc(-c2ccc(Cl)cc2)o1)c1ccncc1` here?
A: 21.6%

Q: Which inhibition does the source give for `CCCc1cc(=O)[nH]c(-n2nc(C)cc2N)n1` here?
A: 101% (active)

Q: Which inhibition does the source give for `O=C(NN=CC=Cc1ccccc1)c1cc(C23CC4CC(CC(C4)C2)C3)[nH]n1` here?
A: 11.1%

Q: Which inhibition does the source give for `O=C(NCC12CC3CC(CC(C3)C1)C2)c1ccccc1` here?
A: 25.9%

Q: With `CCCc1nc2oc3cc(OC)ccc3c(=O)c2c(=O)n1CCc1ccccc1` as the molecule, how does the inhibition read?
A: 4.8%

Q: For `O=S(=O)(Nc1nc2c(ccc3ccccc32)s1)c1ccc(Cl)s1`, which inhibition is on record?
A: 22.8%

Q: Which inhibition does the source give for `O=C(CC1Cc2ccccc2C1)N1CCC2(CCc3ccccc32)C1` (centres undefined) here?
A: 31.8%

Q: For `CC(=O)CSc1nc(C)nc2sc3c(c12)CCCC3`, which inhibition is on record?
A: 10%

Q: Which inhibition does the source give for `O=[N+]([O-])c1cccc2nsnc12` here?
A: -16%

Q: Which inhibition does the source give for `Cc1ccc(F)cc1NS(=O)(=O)c1cc(Cl)sc1Cl` here?
A: 94.1% (active)

Q: Which inhibition does the source give for `CCCCCCCCCCCCC[N+](C)(C)Cc1ccccc1` here?
A: 70.2% (active)

Q: Which inhibition does the source give for `CCOC(=O)C1CCCN(C(=O)c2cc(-c3cccc(OC)c3)nc3cc(-c4ccccc4)nn23)C1` (centres undefined) here?
A: 1.82%

Q: With `CCn1c2ccccc2c2nc3ccccc3nc21` as the molecule, how does the inhibition read?
A: -25.2%

Q: For `FC(F)(F)c1ccc(-c2nc(CSc3nc4cc(Cl)ccc4o3)cs2)cc1`, which inhibition is on record?
A: 87.2% (active)

Q: With `COc1cc(N/N=C(/C)c2cccc(C(F)(F)F)c2)nc(SC)n1` as the molecule, how does the inhibition read?
A: 41.1%

Q: With `N[C@H](C(=O)O)[C@@H]1CC(Cl)=NO1` as the molecule, how does the inhibition read?
A: 91.8% (active)

Q: Which inhibition does the source give for `OCC1(Cc2ccccc2F)CCCN(Cc2nc(-c3ccccc3)cs2)C1` (centres undefined) here?
A: 13.4%

Q: For `CC(C)N1CCc2c(sc(NC(=O)C3CC3)c2-c2nc3ccccc3s2)C1`, which inhibition is on record?
A: 0.31%

Q: With `O=C(Nc1ccc(-c2cnc(C3CC3)o2)cc1)C1CCCC1` as the molecule, how does the inhibition read?
A: -17.9%

Q: Which inhibition does the source give for `Cc1cc(=O)[nH]c(-n2nc(-c3cccs3)cc2NC(=O)c2ccccc2C)n1` here?
A: 98.2% (active)

Q: For `CC(C)c1ccc(C(=O)Nc2sccc2C(=O)N2CCCC2)cc1`, which inhibition is on record?
A: 16.5%

Q: With `CCc1cc(=O)[nH]c(-n2nc(C)cc2NC(=O)C2c3ccccc3Oc3ccccc32)n1` as the molecule, how does the inhibition read?
A: 101% (active)

Q: Which inhibition does the source give for `Cc1csc(NC(=O)COc2c(C)cc(Cl)cc2C)n1` here?
A: 73.9% (active)

Q: Which inhibition does the source give for `O=c1[nH]c2ccc(S(=O)(=O)Nc3ccc(Cl)cc3Cl)cc2s1` here?
A: 19%

Q: With `Oc1ccccc1C1CC(c2ccc3c(c2)OCO3)=NC(c2cccc(F)c2)N1` (centres undefined) as the molecule, how does the inhibition read?
A: -19.4%

Q: With `Cc1cc(=O)[nH]c(-n2nc(C3CC3)cc2NC(=O)c2ccco2)n1` as the molecule, how does the inhibition read?
A: -24.5%

Q: Which inhibition does the source give for `CCCCc1oc2ccccc2c1C(=O)c1cc(I)c(OCCN(CC)CC)c(I)c1` here?
A: 77% (active)

Q: With `CC(C)c1cc(CN(C)C(=O)CC23CC4CC(CC(C4)C2)C3)no1` as the molecule, how does the inhibition read?
A: 32.9%

Q: With `c1ccc(-c2cc(CSc3nnnn3C3CC3)no2)cc1` as the molecule, how does the inhibition read?
A: 84.1% (active)

Q: For `c1ccc(-c2cnc(CSc3nnnn3C3CC3)o2)cc1`, which inhibition is on record?
A: 18.6%

Q: Which inhibition does the source give for `Cc1ccc(C)n1-c1ccsc1C(=O)NC1CCCC1` here?
A: 39.9%

Q: For `NC(=S)N=C1CCN(c2ccccc2)N1`, which inhibition is on record?
A: 93.8% (active)

Q: Which inhibition does the source give for `O=c1[nH]c(=S)[nH]c2nc(-c3cccs3)cc(C(F)(F)F)c12` here?
A: 34.4%

Q: For `O=C(O)C1CC=CCC1C(=O)Nc1ccc(N2CCN(c3cccc(Cl)c3Cl)CC2)cc1` (centres undefined), which inhibition is on record?
A: 21.6%

Q: With `CCCc1cc(=O)[nH]c(-n2nc(C)cc2NC(=O)c2cccc(C(F)(F)F)c2)n1` as the molecule, how does the inhibition read?
A: 91.4% (active)

Q: With `COc1ccc(C(C)O)cc1CSc1nc2ccccc2s1` (centres undefined) as the molecule, how does the inhibition read?
A: 40.5%

Q: Which inhibition does the source give for `O=C(CSc1nc2ccccc2s1)NCCN1C(=O)SC(=Cc2ccc3c(c2)OCO3)C1=O` here?
A: 4.39%

Q: Which inhibition does the source give for `O=S(=O)(Nc1cc(F)ccc1F)c1cc(Cl)cc(Cl)c1` here?
A: 64.2% (active)

Q: With `C=CCn1c2ccc(Br)cc2c2nc3ccccc3nc21` as the molecule, how does the inhibition read?
A: -22.9%

Q: For `CN(C)c1cc(-c2noc(Cc3ccccc3Cl)n2)ccn1`, which inhibition is on record?
A: 67% (active)

Q: For `C(=NNc1ccccc1)c1c[nH]c2ccccc12`, which inhibition is on record?
A: 52% (active)

Q: With `Cn1c(SC2CCCc3ccccc32)nnc1-c1ccco1` (centres undefined) as the molecule, how does the inhibition read?
A: 27.9%

Q: For `CC(=NNC(N)=S)c1ccc(C)cc1`, which inhibition is on record?
A: 76.6% (active)

Q: With `Cc1occc1-c1nnc(SCc2nnc(-c3ccco3)o2)o1` as the molecule, how does the inhibition read?
A: 92.5% (active)

Q: Which inhibition does the source give for `O=C(CNc1ccc2c(c1)OC(F)(F)O2)N1CCc2sccc2C1` here?
A: -40%

Q: Which inhibition does the source give for `CCCn1nc(C)c(CNc2ccc(Br)cc2)c1C` here?
A: 20%

Q: With `Cc1nc(SC(C)C(=O)NC(N)=O)c2c(C)c(C)sc2n1` (centres undefined) as the molecule, how does the inhibition read?
A: -7.75%

Q: With `c1ccc(CCCc2nnnn2CC2CCOC2)cc1` (centres undefined) as the molecule, how does the inhibition read?
A: 65.2% (active)

Q: For `Nc1ccc(S(=O)(=O)Nc2ccc([N+](=O)[O-])cc2O)cc1`, which inhibition is on record?
A: 53.9% (active)

Q: Which inhibition does the source give for `O=C(NC1CCC(c2ccccc2)CC1)c1n[nH]c2ccccc12` (centres undefined) here?
A: 25.1%

Q: Which inhibition does the source give for `Cc1ccnc(N2CCN(c3ncnc4scc(-c5ccc(F)cc5)c34)CC2)c1` here?
A: 3.93%

Q: Which inhibition does the source give for `CCCc1ccc(C(O)c2ncc(-c3cccc(C)c3)[nH]2)cc1` (centres undefined) here?
A: 19.5%

Q: Which inhibition does the source give for `COc1ccc(Nc2ccc3c(C4CC4)noc3n2)cc1` here?
A: 85.2% (active)

Q: Which inhibition does the source give for `COCC(C)Nc1ncnc2c1c(-c1ccccc1)cn2-c1ccc(OC)cc1` (centres undefined) here?
A: -15.1%

Q: With `COc1cccc(-c2ccccc2NC(=O)C2CCN(CC3CCCCC3)CC2)c1` as the molecule, how does the inhibition read?
A: 89.8% (active)

Q: For `Cc1cc(C)cc(NC(=O)COc2coc(CN3CCc4ccccc43)cc2=O)c1`, which inhibition is on record?
A: 69.1% (active)

Q: With `CC(C)(C)C(=O)Nc1nc(-c2cccc(Br)c2)cs1` as the molecule, how does the inhibition read?
A: 57.1% (active)

Q: With `Cc1cc(C(=O)N(CCCN(C)C)c2nc3ccc(Cl)cc3s2)nn1C` as the molecule, how does the inhibition read?
A: 30.6%

Q: With `Cc1ccc(OCC2CN(C(=O)COc3ccccc3C)CCO2)cc1` (centres undefined) as the molecule, how does the inhibition read?
A: 75.9% (active)

Q: For `c1ccc(-c2ccc(CCC3CCN(Cc4cccs4)CC3)cc2)cc1`, which inhibition is on record?
A: 43.2%

Q: With `COc1cc(OC)c2c(=O)c(-c3ccccc3)coc2c1` as the molecule, how does the inhibition read?
A: 70.5% (active)

Q: Which inhibition does the source give for `CCc1c(C)nc(-n2nc(C)cc2NC(=O)c2cc(=O)c3ccccc3o2)[nH]c1=O` here?
A: 101% (active)

Q: Which inhibition does the source give for `CCc1ccc(S(=O)(=O)NCCOc2ccc(-c3ccc(F)cc3)nn2)s1` here?
A: 92.4% (active)

Q: With `O=C(O)c1ccccc1CSc1ccc(N2CCCCC2)cc1` as the molecule, how does the inhibition read?
A: 34.9%

Q: For `O=S(=O)(Nc1ccc(F)c(F)c1)c1ccc(Cl)c(Cl)c1`, which inhibition is on record?
A: 17.1%

Q: Which inhibition does the source give for `COC(=O)c1cc(-c2ccc(OC)cc2)on1` here?
A: 30.9%

Q: Which inhibition does the source give for `CN(Cc1ccc(Br)cc1)CC(O)COc1cccc(Br)c1` (centres undefined) here?
A: 46.8%

Q: Which inhibition does the source give for `CC(C)CCc1nc(N2CCNCC2)c2cnn(-c3cccc(Cl)c3)c2n1` here?
A: 41.8%

Q: With `CCOc1nc(NC(C)c2ccccc2)ncc1Br` (centres undefined) as the molecule, how does the inhibition read?
A: 28%

Q: Which inhibition does the source give for `CN(NC(=O)CC(=O)NN(C)C(=S)c1ccccc1)C(=S)c1ccccc1` here?
A: 102% (active)

Q: With `COc1cccc(-c2cc(CC(=O)NCCC3=CCCCC3)no2)c1` as the molecule, how does the inhibition read?
A: 83.2% (active)

Q: For `CC(C)c1cc(C(=O)N2C[C@@H]3[C@H](C2)[C@H]2CC[C@@H]3O2)cs1`, which inhibition is on record?
A: -8.56%

Q: For `O=C(CC1CCS(=O)(=O)C1)Nc1ccc(F)c(-n2cccc2)c1` (centres undefined), which inhibition is on record?
A: 58.4% (active)

Q: Which inhibition does the source give for `Cc1ccc(CSc2ncnc3c2nnn3Cc2ccccc2)cc1` here?
A: -28.1%

Q: With `Cc1c(C#N)c2nc3ccccc3n2c(=O)/c1=C/Nc1ccc(F)cc1` as the molecule, how does the inhibition read?
A: -33.8%

Q: For `CCS(=O)(=O)N1CCC(C(=O)Nc2nc(-c3ccc(Br)cc3)cs2)CC1`, which inhibition is on record?
A: 33.8%

Q: For `Cc1nccc(-c2ccc(NC(=O)/C=C/c3csc(C)n3)cc2)n1`, which inhibition is on record?
A: 86.2% (active)

Q: Which inhibition does the source give for `CCN=c1scc(-c2ccc(C)c(C)c2)n1N=Cc1ccc2c(c1)OCCO2` here?
A: 70.5% (active)

Q: For `CN1CCc2c(sc(NC(=O)c3cccs3)c2-c2nc3ccccc3s2)C1`, which inhibition is on record?
A: 45.1%

Q: With `Cc1nc(N)sc1N=Nc1ccc(Br)cc1` as the molecule, how does the inhibition read?
A: 23.2%

Q: For `CCCc1cc(=O)[nH]c(-n2nc(C)cc2NC(=O)c2cccc(Br)c2)n1`, which inhibition is on record?
A: 101% (active)

Q: Which inhibition does the source give for `COc1ccc(NC(=O)c2sc(=O)n(Cc3ccc(C)cc3)c2C)cc1` here?
A: 79.5% (active)

Q: For `Cc1ccc(N=Nc2cn[nH]c2C)cc1`, which inhibition is on record?
A: -8.23%

Q: For `O=c1[nH]c(NCCO)nc2c1C1(CCCC1)Cc1ccccc1-2`, which inhibition is on record?
A: 3.77%

Q: For `N=C1C2=C3Sc4ccccc4N3CCCC2=NN1c1ccc(Cl)cc1`, which inhibition is on record?
A: 13.7%

Q: Which inhibition does the source give for `CCN(CC)CCN1CCN(c2ccnc3c(-c4cc(C(F)(F)F)cc(C(F)(F)F)c4)cnn23)CC1` here?
A: 37.6%

Q: For `CC1(C)CC2CC(C)(CN2C(=O)c2cc3c(s2)CCCC3)C1` (centres undefined), which inhibition is on record?
A: 47.7%

Q: With `CCC(Sc1ncnc2c1nnn2-c1ccc(OC)cc1)C(=O)OC` (centres undefined) as the molecule, how does the inhibition read?
A: -33.3%

Q: For `CC(=NNC(=O)c1cc(C)oc1C)c1ccc2c(c1)Nc1ccccc1S2`, which inhibition is on record?
A: 47.6%

Q: With `O=C(CCl)Nc1ccc(Oc2ccc(Br)cc2)cc1` as the molecule, how does the inhibition read?
A: 18.2%

Q: With `O=S(=O)(Nc1ccccc1Br)c1ccccc1Br` as the molecule, how does the inhibition read?
A: 91.4% (active)

Q: With `c1ccc2c(c1)OCC(CSc1nnnn1C1CCCC1)O2` (centres undefined) as the molecule, how does the inhibition read?
A: 96.2% (active)

Q: Which inhibition does the source give for `O=C(Cc1cc(-c2ccc(F)cc2F)on1)NCCC1=CCCCC1` here?
A: 85.6% (active)
